Rce1 inh: inhibitors of yeast Ras-converting enzyme; Q03530; yeast membranes, quenched prenylated peptide cleavage fluorescence; calls only; actives 0.27% (n = 290,000); AID 2563;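 active means fall in fluorescence gain of 50% or more versus controls, with final raw signal at or below 3038400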
Target sequence (Q03530 whole entry, looked up): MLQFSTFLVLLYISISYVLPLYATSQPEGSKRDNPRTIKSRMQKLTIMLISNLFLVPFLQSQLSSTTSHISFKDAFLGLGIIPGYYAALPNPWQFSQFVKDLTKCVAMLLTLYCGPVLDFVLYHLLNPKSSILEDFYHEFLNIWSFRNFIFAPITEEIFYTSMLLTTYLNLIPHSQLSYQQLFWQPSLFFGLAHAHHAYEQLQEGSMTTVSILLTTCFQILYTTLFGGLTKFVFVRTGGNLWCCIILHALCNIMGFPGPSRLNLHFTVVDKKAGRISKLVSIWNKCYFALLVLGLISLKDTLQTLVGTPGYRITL
MEKK2mut PB1 HTS: signal of MEK5 binding to mutant human MEKK2 PB1 domain | AID 1530 | bead flow cytometry, Alexa488-MEK5 binding to MEKK2 mutant | actives 0.35% (n = 290,000) | percent response, % at 10 µM; in the data active means percent response above about 24%, passing the limit was not always enough
MEKK3 PB1 HTS: raises or lowers MEK5 binding to the human MEKK3 PB1 domain. actives 1.4% (n = 290,000). binding response (% of control), % at 10 µM. AID 1529. bead-based flow cytometry, Alexa488-MEK5 binding to MEKK3; actives lie on both sides; 0 = blocked by unlabeled MEK5, 100 = vehicle. Q99759;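 active means binding response more than 3 SD above or below the average of its plate-row segment, actives on both sides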;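 further: Alexa488 bead fluorescence after subtracting the streptavidin-only scavenger bead signal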
UBC13 polyUb: human UBC13 polyubiquitination inhibition; P61088; UBC13 polyubiquitin chain formation, TR-FRET; inhibition, % at 20 µM; actives 0.47% (n = 330,000); AID 485273; in the data active means inhibition above about 45%, passing the limit was not always enough
Target sequence (P61088 whole entry, looked up): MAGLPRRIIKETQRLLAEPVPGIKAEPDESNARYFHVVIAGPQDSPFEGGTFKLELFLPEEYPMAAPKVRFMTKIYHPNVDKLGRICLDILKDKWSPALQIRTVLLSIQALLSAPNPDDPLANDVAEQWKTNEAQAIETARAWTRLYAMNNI
MEKK2 WT-MEK5: raises or lowers MEK5 binding to wildtype human MEKK2 PB1 domain; bead flow cytometry, Alexa488-MEK5 binding to MEKK2 WT; actives lie on both sides; binding response (% of control), % at 10 µM; actives 1.1% (n = 290,000); AID 1531; in the data active means binding response below about 67% or above about 130%
MEKK2wt confirm: raises or lowers MEK5 binding to wildtype human MEKK2, retest | shares compounds with MEKK3 PB1 HTS | bead flow cytometry, Alexa488-MEK5 binding to MEKK2 WT; actives lie on both sides | binding response (% of control), % at 10 µM | actives 2.4% (n = 5,900) | AID 1892; in the data active means binding response below about 16% or above about 210%; inactive means in between
MEKK2mut-MEK5: signal of MEK5 binding to mutant human MEKK2, retest. AID 1893. shares compounds with MEKK3 PB1 HTS. actives 2% (n = 5,900). bead flow cytometry, Alexa488-MEK5 binding to MEKK2 mutant. percent response, % at 10 µM; in the data active means percent response mostly above about 71%, no sharp cut-off; inactive means mostly below about 38%;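 further: higher means compound restores mutant binding toward wildtype level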
MEKK3-MEK5 inh: confirmation of inhibitors of MEK5 binding to human MEKK3; bead flow cytometry, Alexa488-MEK5 binding to MEKK3; active compounds read low; actives 1.8% (n = 5,900); shares compounds with MEKK3 PB1 HTS; AID 1894; binding response (% of control), % at 10 µM;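 active means binding response below 72% of control, or above a set upper limit, though filed actives all read lower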;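 further: lower values mean stronger disruption of MEK5 binding to MEKK3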
Of the large screens only hits and unclear results are named; the others gave an inactive call (follow-up assays come after a bar, where shown); ! = repeats disagree; [ ] = another dose, or the depositor's remark. Shown are actives, neighbours in structure and some others; about 2.5% of the full set was active somewhere.

COc1cc2[nH]c(=O)n(-c3cccc(Cl)c3)c(=O)c2cc1OC	none
CCOc1ccc(C2C(C#N)=C(N)Oc3c2c(=O)oc2ccccc32)cc1 (stereo unspecified)	Rce1 inh active
CCN1C(=O)NC(=O)/C(=C/c2cc(C)n(-c3sc(C)c(C)c3C#N)c2C)C1=O	MEKK3 PB1 HTS 130 | MEKK2wt confirm inactive | MEKK2mut-MEK5 inactive | MEKK3-MEK5 inh inactive
CC(C)OCCCNC(=O)c1c(N)n(CC2CCCO2)c2nc3ccccc3nc12 (stereo unspecified)	Rce1 inh active
COc1cccc(CNCCc2ccc(F)cc2)c1	none
CCOC(=O)c1c(C)n(Cc2ccccc2)c2ccc(OCC(O)CNC(C)(C)C)cc12 (stereo unspecified)	MEKK2 WT-MEK5 150 | MEKK2wt confirm inactive | MEKK2mut-MEK5 inactive | MEKK3-MEK5 inh inactive
CCOC(=O)C(O)(c1ccc(NC(=S)NC(=O)c2ccc(Cl)cc2Cl)c(C)c1)C(F)(F)F (stereo unspecified)	MEKK3 PB1 HTS 147 | MEKK2wt confirm inactive | MEKK2mut-MEK5 inactive | MEKK3-MEK5 inh inactive
C[n+]1c(-c2ccccc2)sc2ccccc21	none
N#CC1=C(N)Oc2c(c(=O)oc3ccccc23)C1c1ccncc1 (stereo unspecified)	none (no result: Rce1 inh)
CCOc1ccc(C(C)=O)cc1Cn1ccsc1=N	MEKK2 WT-MEK5 145 (no result: UBC13 polyUb)
O=C1C2CCCN2C(c2cccc(Cl)c2)N1c1ccccn1 (stereo unspecified)	MEKK3 PB1 HTS 0.0[inhibitor], MEKK2 WT-MEK5 0.0[inhibitor] | MEKK2wt confirm inactive | MEKK2mut-MEK5 inactive | MEKK3-MEK5 inh inactive
C=CCN1C(=O)NC(=O)/C(=C/c2cnc(SC)nc2)C1=O	none
C[n+]1c(-c2ccccc2)cc(-c2ccc(O)cc2)cc1-c1ccccc1	none
COc1cccc(N(C(C)=O)C2=NCCCS2)c1	none
Cn1c(O)c(C=NCCN2CCOCC2)c(=O)n(C)c1=S	none
Cn1c(O)c(Cc2ccc(OCc3ccccc3)cc2)c(=O)n(C)c1=O	none
CC(C)OC(=O)c1c(N)n(CC2CCCO2)c2nc3ccccc3nc12 (stereo unspecified)	none
ON1C2CCCCC2N(O)C1c1ccccc1 (stereo unspecified)	MEKK3 PB1 HTS 22[inhibitor], MEKK2 WT-MEK5 33[inhibitor] | MEKK2wt confirm inactive | MEKK2mut-MEK5 inactive | MEKK3-MEK5 inh inactive
Cc1ccc2c(c1)C(c1ccccc1)NCC(=O)N2 (stereo unspecified)	MEKK3 PB1 HTS 74[inhibitor] | MEKK2wt confirm inactive | MEKK2mut-MEK5 inactive | MEKK3-MEK5 inh inactive
O=C1NC(=O)N(Cc2ccc(F)cc2)C(=O)/C1=C\c1ccc(N2CCCC2)cc1	MEKK2 WT-MEK5 18
COc1ccc2[nH]cc(C3=CCNCC3)c2c1	MEKK2mut PB1 HTS 174, MEKK2 WT-MEK5 182 | MEKK2wt confirm inactive | MEKK2mut-MEK5 inactive | MEKK3-MEK5 inh inactive
Cc1ccc(C(O)(C(=O)NNC(=O)CN2CCN(C)CC2)c2ccc(C)cc2)cc1	MEKK3 PB1 HTS 67[inhibitor] | MEKK2wt confirm inactive | MEKK2mut-MEK5 inactive | MEKK3-MEK5 inh inactive
COC(=O)C(O)(c1ccc(NC(=S)NC(=O)c2ccc(Cl)cc2Cl)cc1)C(F)(F)F (stereo unspecified)	MEKK3 PB1 HTS 148 | MEKK2wt confirm inactive | MEKK2mut-MEK5 inactive | MEKK3-MEK5 inh inactive
CCCCCCn1c(O)c(/C=N/N2CCCCCC2)c(=O)[nH]c1=O	none
CCS(=O)(=O)NC(C)c1nnc2n1-c1ccc(Br)cc1C(c1ccccc1Cl)=NC2 (stereo unspecified)	none (no result: MEKK2mut PB1 HTS, MEKK3 PB1 HTS, MEKK2 WT-MEK5)
C1=C(c2ccccc2)CCNC1	none
COc1ccc2[nH]cc(CCN=C(N)N)c2c1	none
Cc1nn(Cc2ccccc2Cl)c(C)c1C(=O)OCC(=O)NC1CCCC(C)C1C (stereo unspecified)	MEKK3 PB1 HTS 141 | MEKK2wt confirm inactive | MEKK2mut-MEK5 inactive | MEKK3-MEK5 inh inactive
CCCNC(=O)N1[C@H]2CC[C@@H]1C(C(=O)OC)=C(c1cc3ccccc3o1)C2	none
Cc1nn(Cc2c(Cl)cccc2Cl)c(Cl)c1C(=O)O	MEKK2 WT-MEK5 -4.0
CC1CN2c3ccc([N+](=O)[O-])cc3CC3(C(=O)N(C)C(=O)N(C)C3=O)C2C(C)O1 (stereo unspecified)	none
Fc1ccc(C[n+]2c(-c3ccccc3)cc(-c3ccccc3)cc2-c2ccccc2)cc1	none (no result: MEKK2mut PB1 HTS, MEKK3 PB1 HTS, MEKK2 WT-MEK5)
CCOC(=O)C(O)(c1ccc(NC(=O)Oc2ccccc2)cc1)C(F)(F)F (stereo unspecified)	MEKK3 PB1 HTS 130 | MEKK2wt confirm inactive | MEKK2mut-MEK5 inactive | MEKK3-MEK5 inh inactive
Clc1cccc(C2NCc3ccccc3-n3cccc32)c1 (stereo unspecified)	none
CCOC(=O)[C@@H]1[C@H]2COc3ccc(Br)cc3[C@@H]2N2C(=O)N(c3cccc(C)c3)C(=O)[C@]12C	Rce1 inh active
Clc1ccc(C[n+]2c(-c3ccccc3)cc(-c3ccccc3)cc2-c2ccccc2)cc1	Rce1 inh active, UBC13 polyUb 47 (no result: MEKK2mut PB1 HTS, MEKK3 PB1 HTS, MEKK2 WT-MEK5)
Fc1ccc(CCNCc2cccc(Cl)c2)cc1	MEKK3 PB1 HTS 75[inhibitor] | MEKK2wt confirm inactive | MEKK2mut-MEK5 inactive | MEKK3-MEK5 inh inactive
CCOc1ccc(-c2cc(C)[n+](CCc3ccc(OC)c(OC)c3)c(-c3ccc(OCC)cc3)c2)cc1	MEKK2mut PB1 HTS 37, MEKK2 WT-MEK5 141 | MEKK2wt confirm inactive | MEKK2mut-MEK5 inactive | MEKK3-MEK5 inh inactive
O=C1NC(=O)C2(Cc3ccccc3N3CCCC32)C(=O)N1Cc1ccccc1 (stereo unspecified)	MEKK3 PB1 HTS -2.0[inhibitor], MEKK2 WT-MEK5 -30[inhibitor] | MEKK2wt confirm inactive | MEKK2mut-MEK5 inactive | MEKK3-MEK5 inh inactive
C[n+]1ccc(-c2ccccc2)c2ccccc21	Rce1 inh active (no result: MEKK2mut PB1 HTS, MEKK3 PB1 HTS, MEKK2 WT-MEK5)
Cn1c(CN2CCN(C(=O)COc3ccccc3)CC2)nc2cc([N+](=O)[O-])ccc21	MEKK3 PB1 HTS 152 | MEKK2wt confirm inactive | MEKK2mut-MEK5 inactive | MEKK3-MEK5 inh inactive
COc1ccc2c3c([nH]c2c1)C(C)=NCC3	Rce1 inh active, MEKK2 WT-MEK5 29[inhibitor] | MEKK2wt confirm inactive | MEKK2mut-MEK5 inactive | MEKK3-MEK5 inh inactive
O=C1NC(=O)N(c2ccc(F)cc2)C(=O)/C1=C/c1ccc(N2CCOCC2)cc1	none
COc1ccc(OC)c(C2=NOC(C(=O)N3CCC4(CC3)OCCO4)C2)c1 (stereo unspecified)	none
Brc1ccc2c(c1)C(OC1CN3CCC1CC3)c1ccccc1CS2 (stereo unspecified)	MEKK2 WT-MEK5 156 | MEKK2wt confirm inactive | MEKK2mut-MEK5 inactive | MEKK3-MEK5 inh inactive
O=C(c1cccc2ccccc12)C1CCCN(C2CCC2)C1 (stereo unspecified)	none
C=CCn1c(O)c(C(CC)=Nc2ccc(N(CC)CC)cc2)c(=O)[nH]c1=O	Rce1 inh active
COc1ccc2c3c1OC1C(O)C=CC4C(C2)[N+](C)(C)CCC341 (stereo unspecified)	none

High-throughput results: PubChem, several laboratories
